# Source: the supplement of paper PMC11732987, “Enantioselective OTUD7B fragment discovery through chemoproteomics screening and high-throughput optimisation” (Communications Chemistry, 2025)
# Values without a mark were called inactive.
# Columns and labels:
# Assay in all cases: log2 ratio of Biotin-Ahx-Ub-VS probe labelling (fragment/DMSO); higher = less target engagement (more negative = stronger competition), active = hit call of the paper (q ≤ 0.05, log2 ratio ≤ -1)
# Conditions in all cases: compound concentration: 200 uM; treatment time: 3 h
# USP19 = target: T1, USP19 (UniProt O94966)
# T1 sequence (whole entry): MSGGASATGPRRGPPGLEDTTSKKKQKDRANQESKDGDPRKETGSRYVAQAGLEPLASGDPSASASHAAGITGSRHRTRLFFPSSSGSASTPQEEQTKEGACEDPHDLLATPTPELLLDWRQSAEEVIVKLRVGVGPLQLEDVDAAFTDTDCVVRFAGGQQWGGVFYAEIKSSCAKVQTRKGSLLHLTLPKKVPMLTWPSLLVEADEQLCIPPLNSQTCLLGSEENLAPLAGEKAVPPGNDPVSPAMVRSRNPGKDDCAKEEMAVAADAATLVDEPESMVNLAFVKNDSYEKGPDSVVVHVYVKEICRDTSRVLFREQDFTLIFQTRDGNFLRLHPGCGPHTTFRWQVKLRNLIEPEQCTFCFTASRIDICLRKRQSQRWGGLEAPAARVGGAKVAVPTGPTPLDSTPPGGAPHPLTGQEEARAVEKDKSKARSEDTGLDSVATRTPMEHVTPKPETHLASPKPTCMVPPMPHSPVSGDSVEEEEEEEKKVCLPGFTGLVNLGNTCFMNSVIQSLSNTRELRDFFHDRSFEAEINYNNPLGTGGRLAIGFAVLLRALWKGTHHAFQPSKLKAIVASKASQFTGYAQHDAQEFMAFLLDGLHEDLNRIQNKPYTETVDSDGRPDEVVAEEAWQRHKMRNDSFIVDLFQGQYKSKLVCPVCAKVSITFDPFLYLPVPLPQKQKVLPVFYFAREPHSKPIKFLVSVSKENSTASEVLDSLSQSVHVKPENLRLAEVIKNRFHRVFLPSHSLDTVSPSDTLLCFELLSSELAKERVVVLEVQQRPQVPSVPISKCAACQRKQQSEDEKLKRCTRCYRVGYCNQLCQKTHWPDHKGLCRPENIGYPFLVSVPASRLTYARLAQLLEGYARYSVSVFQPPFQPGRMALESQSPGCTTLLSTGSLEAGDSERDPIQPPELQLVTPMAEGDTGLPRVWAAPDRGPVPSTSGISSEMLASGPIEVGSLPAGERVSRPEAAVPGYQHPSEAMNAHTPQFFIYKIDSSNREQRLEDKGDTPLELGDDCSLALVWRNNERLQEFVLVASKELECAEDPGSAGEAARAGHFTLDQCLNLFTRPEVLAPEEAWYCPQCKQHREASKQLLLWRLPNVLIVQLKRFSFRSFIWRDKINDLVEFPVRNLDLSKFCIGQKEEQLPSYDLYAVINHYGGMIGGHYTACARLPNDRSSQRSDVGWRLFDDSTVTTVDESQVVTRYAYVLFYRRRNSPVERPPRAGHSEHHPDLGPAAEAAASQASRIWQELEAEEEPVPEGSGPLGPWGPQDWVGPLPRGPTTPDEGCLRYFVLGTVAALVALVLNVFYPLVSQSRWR
# Summary of the method: (§1)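 Labelled DUBs from HEK293T lysate were NeutrAvidin-enriched, digested with LysC and trypsin, and run by diaPASEF LC-MS/MS. Before that, each 495 µg sample in Tris/CHAPS/IGEPAL buffer with protease inhibitors was treated in triplicate with fragment at 200 µM or vehicle for 3 h, then with Biotin-Ahx-Ub-VS at 0.5 µM final for 1 h. Values are average log2 ratios of fragment over vehicle by unpaired t-test, based on global-median-normalised Spectronaut label-free quantities from proteins with ≥2 unique peptides.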
# USP22 = target: T2, USP22 (UniProt Q9UPT9)
# T2 sequence (whole entry): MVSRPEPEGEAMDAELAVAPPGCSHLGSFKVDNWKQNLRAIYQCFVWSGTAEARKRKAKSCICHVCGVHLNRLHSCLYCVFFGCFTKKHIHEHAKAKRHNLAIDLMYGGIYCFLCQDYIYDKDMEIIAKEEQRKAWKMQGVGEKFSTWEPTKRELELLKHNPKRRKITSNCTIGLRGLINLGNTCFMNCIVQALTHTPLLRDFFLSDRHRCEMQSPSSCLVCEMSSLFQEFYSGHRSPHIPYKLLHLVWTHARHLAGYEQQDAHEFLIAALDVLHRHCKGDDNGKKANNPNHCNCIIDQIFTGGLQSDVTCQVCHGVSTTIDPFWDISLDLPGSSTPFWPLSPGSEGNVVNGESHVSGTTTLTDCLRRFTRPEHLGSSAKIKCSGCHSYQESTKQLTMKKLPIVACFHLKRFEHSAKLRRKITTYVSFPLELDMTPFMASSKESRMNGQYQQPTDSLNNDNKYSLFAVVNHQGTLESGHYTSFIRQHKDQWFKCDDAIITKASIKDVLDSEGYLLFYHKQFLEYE
# Summary of the method: as §1
# USP24 = USP24 (UniProt Q9UPU5)
# Chain of USP24 (Q9UPU5 whole entry): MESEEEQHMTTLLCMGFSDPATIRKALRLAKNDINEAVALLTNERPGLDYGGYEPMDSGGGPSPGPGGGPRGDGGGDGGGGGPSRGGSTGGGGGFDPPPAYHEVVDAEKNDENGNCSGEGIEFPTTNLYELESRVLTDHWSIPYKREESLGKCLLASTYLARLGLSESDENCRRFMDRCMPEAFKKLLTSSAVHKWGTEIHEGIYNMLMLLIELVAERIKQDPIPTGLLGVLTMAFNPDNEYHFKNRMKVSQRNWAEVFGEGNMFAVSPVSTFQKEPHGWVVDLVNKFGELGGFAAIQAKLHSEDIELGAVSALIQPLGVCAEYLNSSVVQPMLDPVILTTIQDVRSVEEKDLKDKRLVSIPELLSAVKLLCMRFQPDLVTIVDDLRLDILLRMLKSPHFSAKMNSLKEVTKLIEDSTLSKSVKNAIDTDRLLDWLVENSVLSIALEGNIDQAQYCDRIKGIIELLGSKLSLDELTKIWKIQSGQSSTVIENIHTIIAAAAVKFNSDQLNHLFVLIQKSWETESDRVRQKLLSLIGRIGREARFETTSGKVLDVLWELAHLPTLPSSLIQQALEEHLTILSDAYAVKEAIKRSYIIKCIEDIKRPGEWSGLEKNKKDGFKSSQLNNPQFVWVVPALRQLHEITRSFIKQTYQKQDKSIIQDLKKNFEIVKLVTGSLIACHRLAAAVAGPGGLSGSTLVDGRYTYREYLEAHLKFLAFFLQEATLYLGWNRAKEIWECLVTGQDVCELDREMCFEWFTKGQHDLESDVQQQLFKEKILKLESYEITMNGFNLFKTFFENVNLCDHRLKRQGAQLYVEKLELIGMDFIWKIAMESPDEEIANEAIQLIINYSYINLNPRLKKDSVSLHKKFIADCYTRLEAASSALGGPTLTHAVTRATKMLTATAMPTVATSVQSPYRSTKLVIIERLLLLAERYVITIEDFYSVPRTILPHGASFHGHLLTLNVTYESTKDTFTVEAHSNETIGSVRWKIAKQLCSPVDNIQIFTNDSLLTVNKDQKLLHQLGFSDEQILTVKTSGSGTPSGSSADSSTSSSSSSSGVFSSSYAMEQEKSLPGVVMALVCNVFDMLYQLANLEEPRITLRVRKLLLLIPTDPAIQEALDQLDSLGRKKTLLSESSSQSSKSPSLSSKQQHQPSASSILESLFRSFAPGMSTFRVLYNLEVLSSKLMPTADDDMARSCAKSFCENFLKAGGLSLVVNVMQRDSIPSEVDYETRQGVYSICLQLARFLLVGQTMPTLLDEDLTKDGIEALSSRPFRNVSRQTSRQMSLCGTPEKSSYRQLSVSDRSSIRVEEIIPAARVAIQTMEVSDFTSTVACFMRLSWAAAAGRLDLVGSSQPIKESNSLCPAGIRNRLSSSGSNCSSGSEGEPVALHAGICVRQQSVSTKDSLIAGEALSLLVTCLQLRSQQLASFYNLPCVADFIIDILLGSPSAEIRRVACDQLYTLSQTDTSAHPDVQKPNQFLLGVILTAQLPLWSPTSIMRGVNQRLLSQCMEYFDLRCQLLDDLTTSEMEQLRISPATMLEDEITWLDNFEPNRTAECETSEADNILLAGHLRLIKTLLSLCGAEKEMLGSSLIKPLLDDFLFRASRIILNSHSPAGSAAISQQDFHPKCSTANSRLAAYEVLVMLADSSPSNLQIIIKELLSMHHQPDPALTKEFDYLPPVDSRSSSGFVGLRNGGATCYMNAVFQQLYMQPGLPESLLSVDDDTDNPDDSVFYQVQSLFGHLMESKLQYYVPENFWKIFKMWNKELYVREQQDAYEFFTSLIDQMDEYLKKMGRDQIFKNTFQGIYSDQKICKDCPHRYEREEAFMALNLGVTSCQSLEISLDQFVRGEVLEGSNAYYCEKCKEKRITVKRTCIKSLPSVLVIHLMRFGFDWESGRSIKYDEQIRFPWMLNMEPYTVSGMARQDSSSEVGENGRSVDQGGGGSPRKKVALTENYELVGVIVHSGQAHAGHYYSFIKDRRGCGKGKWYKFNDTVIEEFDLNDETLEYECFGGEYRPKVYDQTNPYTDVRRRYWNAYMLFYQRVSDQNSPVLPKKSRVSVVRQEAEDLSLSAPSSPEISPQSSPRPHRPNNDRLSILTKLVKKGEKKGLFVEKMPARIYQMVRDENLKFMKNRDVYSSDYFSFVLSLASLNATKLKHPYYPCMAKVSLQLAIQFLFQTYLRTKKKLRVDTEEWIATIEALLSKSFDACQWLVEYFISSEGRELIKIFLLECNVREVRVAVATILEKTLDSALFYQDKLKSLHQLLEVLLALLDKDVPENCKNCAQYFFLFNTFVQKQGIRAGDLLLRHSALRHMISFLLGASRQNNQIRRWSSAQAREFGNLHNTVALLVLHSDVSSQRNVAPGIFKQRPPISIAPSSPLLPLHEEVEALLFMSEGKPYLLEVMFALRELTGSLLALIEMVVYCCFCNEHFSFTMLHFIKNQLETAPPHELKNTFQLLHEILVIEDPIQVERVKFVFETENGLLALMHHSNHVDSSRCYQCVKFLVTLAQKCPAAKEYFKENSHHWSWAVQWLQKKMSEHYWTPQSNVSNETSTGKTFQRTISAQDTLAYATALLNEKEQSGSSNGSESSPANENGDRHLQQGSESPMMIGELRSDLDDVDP
# Summary of the method: as §1
# USP25 = target: T3, USP25 (UniProt Q9UHP3)
# T3 sequence (whole entry): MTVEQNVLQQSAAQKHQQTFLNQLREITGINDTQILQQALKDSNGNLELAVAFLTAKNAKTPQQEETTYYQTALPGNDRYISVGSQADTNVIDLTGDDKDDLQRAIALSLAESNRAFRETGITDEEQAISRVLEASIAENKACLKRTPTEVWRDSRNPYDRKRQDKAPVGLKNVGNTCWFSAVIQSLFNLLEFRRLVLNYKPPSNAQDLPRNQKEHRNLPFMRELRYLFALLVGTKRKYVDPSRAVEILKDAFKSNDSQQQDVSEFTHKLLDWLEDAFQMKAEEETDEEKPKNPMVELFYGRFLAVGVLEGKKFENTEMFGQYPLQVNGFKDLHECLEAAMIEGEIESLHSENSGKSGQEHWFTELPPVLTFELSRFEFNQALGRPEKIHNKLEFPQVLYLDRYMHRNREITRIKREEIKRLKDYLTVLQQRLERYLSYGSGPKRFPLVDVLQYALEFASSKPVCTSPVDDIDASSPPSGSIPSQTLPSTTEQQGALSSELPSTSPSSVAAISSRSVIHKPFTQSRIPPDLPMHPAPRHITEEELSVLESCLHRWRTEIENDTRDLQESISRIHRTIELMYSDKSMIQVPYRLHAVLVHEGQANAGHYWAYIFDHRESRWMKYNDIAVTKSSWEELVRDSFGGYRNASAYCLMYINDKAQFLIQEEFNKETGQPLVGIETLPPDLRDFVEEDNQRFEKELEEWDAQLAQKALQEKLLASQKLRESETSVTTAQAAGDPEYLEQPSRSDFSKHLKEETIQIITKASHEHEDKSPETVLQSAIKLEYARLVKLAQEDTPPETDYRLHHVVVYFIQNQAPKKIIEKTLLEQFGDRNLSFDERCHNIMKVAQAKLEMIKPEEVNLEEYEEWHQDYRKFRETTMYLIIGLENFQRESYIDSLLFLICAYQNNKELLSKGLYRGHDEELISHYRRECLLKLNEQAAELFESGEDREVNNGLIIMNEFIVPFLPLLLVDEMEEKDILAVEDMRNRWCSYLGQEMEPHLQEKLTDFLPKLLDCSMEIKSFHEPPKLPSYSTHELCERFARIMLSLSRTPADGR
# Summary of the method: as §1
# USP28 = target: T4, USP28 (UniProt Q96RU2)
# T4 sequence (whole entry): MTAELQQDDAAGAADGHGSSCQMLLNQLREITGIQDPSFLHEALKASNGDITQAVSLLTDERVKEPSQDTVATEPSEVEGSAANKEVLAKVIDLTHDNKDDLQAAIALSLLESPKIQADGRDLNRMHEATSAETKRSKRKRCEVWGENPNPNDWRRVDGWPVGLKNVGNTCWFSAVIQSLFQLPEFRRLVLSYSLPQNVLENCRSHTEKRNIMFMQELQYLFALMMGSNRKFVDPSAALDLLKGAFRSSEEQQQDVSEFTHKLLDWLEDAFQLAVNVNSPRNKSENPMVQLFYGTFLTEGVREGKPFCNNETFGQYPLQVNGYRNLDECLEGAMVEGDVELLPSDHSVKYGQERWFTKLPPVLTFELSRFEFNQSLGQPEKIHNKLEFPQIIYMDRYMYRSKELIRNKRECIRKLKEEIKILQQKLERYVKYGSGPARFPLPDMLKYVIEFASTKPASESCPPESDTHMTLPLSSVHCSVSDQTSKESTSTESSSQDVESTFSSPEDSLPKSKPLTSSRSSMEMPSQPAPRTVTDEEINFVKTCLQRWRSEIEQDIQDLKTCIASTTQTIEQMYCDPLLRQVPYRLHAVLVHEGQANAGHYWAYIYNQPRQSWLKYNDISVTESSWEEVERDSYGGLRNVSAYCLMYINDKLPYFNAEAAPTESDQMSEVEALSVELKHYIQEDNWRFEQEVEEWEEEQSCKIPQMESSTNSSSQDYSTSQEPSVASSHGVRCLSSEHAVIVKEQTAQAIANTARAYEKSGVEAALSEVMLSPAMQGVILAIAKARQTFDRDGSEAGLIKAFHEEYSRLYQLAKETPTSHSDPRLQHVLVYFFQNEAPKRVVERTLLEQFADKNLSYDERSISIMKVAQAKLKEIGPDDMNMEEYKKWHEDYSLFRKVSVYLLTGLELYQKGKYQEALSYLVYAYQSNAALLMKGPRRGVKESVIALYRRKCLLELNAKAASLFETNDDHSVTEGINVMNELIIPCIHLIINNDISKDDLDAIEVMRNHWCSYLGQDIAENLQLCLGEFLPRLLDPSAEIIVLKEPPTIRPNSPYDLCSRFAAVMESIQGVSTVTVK
# Summary of the method: as §1
structure (smiles),measurement,setting,value
COc1ccc(-c2csc(NC(=O)CCl)n2)cc1,log2 ratio of Biotin-Ahx-Ub-VS probe labelling,USP19,-0.674
same,log2 ratio of Biotin-Ahx-Ub-VS probe labelling,USP22,-0.229
same,log2 ratio of Biotin-Ahx-Ub-VS probe labelling,USP24,-1.44 (active)
same,log2 ratio of Biotin-Ahx-Ub-VS probe labelling,USP25,-0.591
same,log2 ratio of Biotin-Ahx-Ub-VS probe labelling,USP28,-0.741
